This is an account of results in PubChem BioAssay (NCI).

A short description of experiment [1]: NCI Yeast Anticancer Drug Screen. Data for the rad50 strain (AID 155).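 Also: 0% = growth of vehicle-only cultures of the same strain.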 As to conditions: S. cerevisiae rad50 strain growth inhibition, stronger effect = higher value. Put shortly: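 Readout: growth inhibition relative to vehicle-treated cultures. Compound exposure was carried out in a genetically defined yeast strain deficient in DNA damage repair.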
Experiment [2] can be described thus: NCI Yeast Anticancer Drug Screen. Data for the mec2-1 strain (AID 157). As to conditions: S. cerevisiae mec2-1 strain, stronger effect = higher value. Put shortly:
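Readout is yeast growth inhibition, normalised to vehicle-treated controls, in the mec2-1 strain exposed to compound.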

Experiment [3] is described as follows: NCI Yeast Anticancer Drug Screen. Data for the sgs1 mgt1 strain (AID 161).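 Also: 0% = growth of cultures given vehicle only.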 The settings on record: S. cerevisiae sgs1 mgt1 strain, stronger effect = higher value. In short, it runs like this: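 Percent growth inhibition was derived by comparing compound-exposed mutant yeast with vehicle-exposed cultures. The strain carries alterations in DNA damage repair.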
Experiment [4] is described as follows: NCI Yeast Anticancer Drug Screen. Data for the cln2 rad14 strain (AID 165).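 Also: 0% = growth equal to vehicle treated cultures.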 As to conditions: S. cerevisiae cln2 rad14 strain, stronger effect = higher value. In short, it runs like this:
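Relative to vehicle controls, growth inhibition of compound-treated cln2 rad14 yeast was recorded.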

Experiment [5] can be described thus: NCI Yeast Anticancer Drug Screen. Data for the bub3 strain (AID 167). The settings on record: S. cerevisiae bub3 mutant strain, stronger effect = higher value. In short, it runs like this: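 Readout: yeast growth inhibition, expressed relative to vehicle-only wells. The test organism is a mutant strain from a panel with lesions in DNA repair or checkpoint genes.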
Experiment [6] is described as follows: NCI Yeast Anticancer Drug Screen. Data for the mlh1 rad18 strain (AID 175). The settings on record: S. cerevisiae mlh1 rad18 strain growth inhibition, stronger effect = higher value. Put shortly: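 Test agents were incubated with a yeast strain of defined genotype (DNA damage repair defect). Inhibition of growth was derived by comparison with vehicle-exposed cultures.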

Setting [7] is: at 5.0 µM (retest, dose inferred, filed as 0.5).
Setting [8] is: at 50.0 µM (retest, dose inferred, filed as 5.0).

About 79,000 compounds went through this panel and 15% of them were active in at least one assay; those are over-represented in the sample as a whole. A number with no mark means an inactive call. The source made the active and inactive calls. Rule as the data show it: active = growth inhibition above about 70%; inactive = the rest.

As to `CC(C)SCC1CO1` (configuration not stated), the growth inhibition is -1% in experiment [1] (setting [7]); 1% in experiment [1] (setting [8]); -19.6% in experiment [1] (at 50.0 µM); -1% in experiment [2] (setting [7]); -4% in experiment [2] (setting [8]); 3.9% in experiment [2] (at 50.0 µM). In addition, the growth inhibition was -1% in experiment [3] (setting [7]); 1% in experiment [3] (setting [8]); 18.1% in experiment [3] (at 50.0 µM); 2% in experiment [4] (setting [7]); -11% in experiment [4] (setting [8]); 47.5% in experiment [4] (at 50.0 µM). Also, the growth inhibition in experiment [5] (setting [7]) is 0%; in experiment [5] (setting [8]) it was -9%; in experiment [5] (at 50.0 µM) it was -6.55%; in experiment [6] (setting [7]), -1%; in experiment [6] (setting [8]) it was -5%; in experiment [6] (at 50.0 µM), -3.5%.
As for `O=C(c1ccccc1)c1ccccc1S(=O)(=O)Nc1ccccc1`, the growth inhibition in experiment [1] (setting [7]) was -5%; in experiment [1] (setting [8]), 79% (active); in experiment [1] (at 50.0 µM), 62.9%; in experiment [2] (setting [7]) it was -2%; in experiment [2] (setting [8]), 69%; in experiment [2] (at 50.0 µM), 27.8%. Besides, the growth inhibition in experiment [3] (setting [7]) was -3%; in experiment [3] (setting [8]) it was 77% (active); in experiment [3] (at 50.0 µM), 30.2%; in experiment [4] (setting [7]), -8%; in experiment [4] (setting [8]), 86% (active); in experiment [4] (at 50.0 µM), 62.1%. The growth inhibition in experiment [5] (setting [7]) is 4%; in experiment [5] (setting [8]), 91% (active); in experiment [5] (at 50.0 µM) it was 64.2%; in experiment [6] (setting [7]), -2%; in experiment [6] (setting [8]) it was 87% (active); in experiment [6] (at 50.0 µM) it was 72.8% (active).
For `COc1cccc(C2c3cc4c(cc3OC(NNS(=O)(=O)c3ccc(C)cc3)C2C)OCO4)c1O` (configuration not stated), the growth inhibition in experiment [1] (setting [7]) is -7%; in experiment [1] (setting [8]) it was 94% (active); in experiment [1] (at 50.0 µM), 75.4% (active); in experiment [2] (setting [7]) it was -10%; in experiment [2] (setting [8]) it was 81% (active); in experiment [2] (at 50.0 µM) it was 85.6% (active). Also, the growth inhibition was -4% in experiment [3] (setting [7]); 95% (active) in experiment [3] (setting [8]); 92.2% (active) in experiment [3] (at 50.0 µM); 9% in experiment [4] (setting [7]); 88% (active) in experiment [4] (setting [8]); 87.2% (active) in experiment [4] (at 50.0 µM). In addition, the growth inhibition in experiment [5] (setting [7]) is -20%; in experiment [5] (setting [8]), 92% (active); in experiment [5] (at 50.0 µM) it was 54%; in experiment [6] (setting [7]), 6%; in experiment [6] (setting [8]), 94% (active); in experiment [6] (at 50.0 µM) it was 85.5% (active).
In the case of `CC(C)N(CN1C(=O)N/C(=C/c2cccc(/C=C3/NC(=O)N(CN(C(C)C)C(C)C)C3=O)c2)C1=O)C(C)C`, the growth inhibition in experiment [1] (setting [7]) is 7%; in experiment [1] (setting [8]) it was 8%; in experiment [1] (at 50.0 µM) it was 21%; in experiment [2] (setting [7]), -15%; in experiment [2] (setting [8]), -11%; in experiment [2] (at 50.0 µM), 2.95%. Moreover, the growth inhibition in experiment [3] (setting [7]) is -1%; in experiment [3] (setting [8]), 3%; in experiment [3] (at 50.0 µM), -2.5%; in experiment [4] (setting [7]), -19%; in experiment [4] (setting [8]), -15%; in experiment [4] (at 50.0 µM), 63.4%. The growth inhibition in experiment [5] (setting [7]) was 12%; in experiment [5] (setting [8]), 30%; in experiment [5] (at 50.0 µM), 17.6%; in experiment [6] (setting [7]), 7%; in experiment [6] (setting [8]) it was 8%; in experiment [6] (at 50.0 µM), -4.65%.
As to `CN(CC(=O)O)c1ncc2c(n1)-c1ccccc1OC2`, the growth inhibition in experiment [1] (setting [7]) was 17%; in experiment [1] (setting [8]), 13%; in experiment [1] (at 50.0 µM), 48.6%; in experiment [2] (setting [7]), 8%; in experiment [2] (setting [8]), 12%; in experiment [2] (at 50.0 µM) it was 57.1%. Besides, the growth inhibition is 6% in experiment [3] (setting [7]); 17% in experiment [3] (setting [8]); -21% in experiment [3] (at 50.0 µM); 14% in experiment [4] (setting [7]); 18% in experiment [4] (setting [8]); -23.5% in experiment [4] (at 50.0 µM). The growth inhibition in experiment [5] (setting [7]) was 12%; in experiment [5] (setting [8]) it was 15%; in experiment [5] (at 50.0 µM), -28.1%; in experiment [6] (setting [7]) it was 14%; in experiment [6] (setting [8]) it was 10%; in experiment [6] (at 50.0 µM) it was -55.2%.
For the compound `N#Cc1c(SCc2ccc(Cl)cc2)nsc1Nc1ccc(Cl)cc1`, the growth inhibition in experiment [1] (setting [7]) was 90% (active); in experiment [1] (setting [8]), 95% (active); in experiment [1] (at 50.0 µM), 86.2% (active); in experiment [2] (setting [7]), 91% (active); in experiment [2] (setting [8]), 95% (active); in experiment [2] (at 50.0 µM), 88% (active). Moreover, the growth inhibition in experiment [3] (setting [7]) was 91% (active); in experiment [3] (setting [8]), 98% (active); in experiment [3] (at 50.0 µM), 87.2% (active); in experiment [4] (setting [7]) it was 87% (active); in experiment [4] (setting [8]), 97% (active); in experiment [4] (at 50.0 µM) it was 87.7% (active). Besides, the growth inhibition in experiment [5] (setting [7]) is 86% (active); in experiment [5] (setting [8]), 98% (active); in experiment [5] (at 50.0 µM), 21%; in experiment [6] (setting [7]) it was 93% (active); in experiment [6] (setting [8]), 93% (active); in experiment [6] (at 50.0 µM), 86% (active).
Regarding `COc1ccccc1/C=C1\S/C(=N/Nc2nc(C)c(C(C)=O)s2)NC1=O`, the growth inhibition in experiment [1] (setting [7]) was 20%; in experiment [1] (setting [8]) it was 29%; in experiment [1] (at 50.0 µM), -14.6%; in experiment [2] (setting [7]), 15%; in experiment [2] (setting [8]), 32%; in experiment [2] (at 50.0 µM) it was -3.1%. Besides, the growth inhibition in experiment [3] (setting [7]) was 20%; in experiment [3] (setting [8]), 39%; in experiment [3] (at 50.0 µM), -0.75%; in experiment [4] (setting [7]), 20%; in experiment [4] (setting [8]), 34%; in experiment [4] (at 50.0 µM) it was 5.4%. In addition, the growth inhibition in experiment [5] (setting [7]) is 17%; in experiment [5] (setting [8]) it was 43%; in experiment [5] (at 50.0 µM), -18%; in experiment [6] (setting [7]), 15%; in experiment [6] (setting [8]), 36%; in experiment [6] (at 50.0 µM), -7.7%.
`O=C1c2ccccc2C(O)(C#Cc2ccccc2)c2cnccc21` (configuration not stated): the growth inhibition in experiment [1] (setting [7]) is -6%; in experiment [1] (setting [8]) it was 96% (active); in experiment [1] (at 50.0 µM), 97.8% (active); in experiment [2] (setting [7]), -5%; in experiment [2] (setting [8]) it was 97% (active); in experiment [2] (at 50.0 µM), 98.5% (active). In addition, the growth inhibition in experiment [3] (setting [7]) was -1%; in experiment [3] (setting [8]), 97% (active); in experiment [3] (at 50.0 µM), 98.2% (active); in experiment [4] (setting [7]), -11%; in experiment [4] (setting [8]), 96% (active); in experiment [4] (at 50.0 µM), 97% (active). Moreover, the growth inhibition was -11% in experiment [5] (setting [7]); 97% (active) in experiment [5] (setting [8]); 98.2% (active) in experiment [5] (at 50.0 µM); -5% in experiment [6] (setting [7]); 96% (active) in experiment [6] (setting [8]); 97.8% (active) in experiment [6] (at 50.0 µM).
With `C=C1CC(Cn2ccc(=O)[nH]c2=O)(c2ccc(Cl)cc2)OC1=O` (configuration not stated), the growth inhibition was 11% in experiment [1] (setting [7]); 64% in experiment [1] (setting [8]); 47.9% in experiment [1] (at 50.0 µM); -4% in experiment [2] (setting [7]); 85% (active) in experiment [2] (setting [8]); 49.8% in experiment [2] (at 50.0 µM). Moreover, the growth inhibition was -22% in experiment [3] (setting [7]); 80% (active) in experiment [3] (setting [8]); 70% (active) in experiment [3] (at 50.0 µM); 27% in experiment [4] (setting [7]); 35% in experiment [4] (setting [8]); 39.5% in experiment [4] (at 50.0 µM). For the same compound, the growth inhibition in experiment [5] (setting [7]) was 6%; in experiment [5] (setting [8]), 87% (active); in experiment [5] (at 50.0 µM) it was 65.8%; in experiment [6] (setting [7]) it was 19%; in experiment [6] (setting [8]), 81% (active); in experiment [6] (at 50.0 µM), 74.1% (active).
